The panel holds about 83,000 compounds, 20% with a hit somewhere; the sample as a whole holds those more often.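 Assay: single dose, 48 h. Readout: percent growth (0 = no net growth; negative = cell death). Active: <10.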 A number with no mark means an inactive call. The source made the active and inactive calls.
How the values were obtained:
Assay in all cases: NCI-60 one-dose screen, 48 h (100 = growth as untreated, 0 = no growth, -100 = all killed)
Conditions in all cases: 10 µM unless noted
NCI-H23 lung = test system: NCI-H23 lung
NCI-H226 lung = test system: NCI-H226 lung
NCI-H322M lung = test system: NCI-H322M lung
HOP-62 NSCLC = test system: HOP-62 NSCLC
NCI-H460 lung = test system: NCI-H460 lung
HOP-92 NSCLC = test system: HOP-92 NSCLC
NCI-H522 lung = test system: NCI-H522 lung
A549/ATCC NSCLC = test system: A549/ATCC NSCLC
786-0 renal = test system: 786-0 renal
COLO 205 colon = test system: COLO 205 colon
DU-145 prostate = test system: DU-145 prostate
K-562 leukemia = test system: K-562 leukemia
MALME-3M melanoma = test system: MALME-3M melanoma
MDA-MB-231 breast = test system: MDA-MB-231 breast
RXF 393 renal = test system: RXF 393 renal
SF-268 CNS = test system: SF-268 CNS
SF-539 CNS = test system: SF-539 CNS
UACC-257 melanoma = test system: UACC-257 melanoma
M14 melanoma = test system: M14 melanoma
SF-295 CNS = test system: SF-295 CNS

| Structure (SMILES) | growth (NCI-H23 lung) | growth (NCI-H226 lung) | growth (NCI-H322M lung) | growth (HOP-62 NSCLC) | growth (NCI-H460 lung) | growth (HOP-92 NSCLC) | growth (NCI-H522 lung) | growth (A549/ATCC NSCLC) | growth (786-0 renal) | growth (COLO 205 colon) | growth (DU-145 prostate) | growth (K-562 leukemia) | growth (MALME-3M melanoma) | growth (MDA-MB-231 breast) | growth (RXF 393 renal) | growth (SF-268 CNS) | growth (SF-539 CNS) | growth (UACC-257 melanoma) | growth (M14 melanoma) | growth (SF-295 CNS) |
| --- | --- | --- | --- | --- | --- | --- | --- | --- | --- | --- | --- | --- | --- | --- | --- | --- | --- | --- | --- | --- |
| O=C(Oc1cccnc1)c1ccsc1Nc1ccnc(C(F)(F)F)c1 | 35.4% | 98.6% | 104% | 96% | 105% | 44.6% | 44.8% | 98.2% | 108% | 101% | 108% | 25.7% | 84.9% | 63.2% | 105% | 42.6% | 99.9% | 76% | 81.6% | – |
| COc1cc(Nc2cc(C)nc(N3CCN(c4ccnc5cc(Cl)ccc45)CC3)n2)cc(OC)c1 | 9.55% (active) | 22.9% | 8.83% (active) | 10.1% | 2.55% (active) | 5.3% (active) | 9% (active) | 4.7% (active) | -13.1% (active) | -24.4% (active) | 2.17% (active) | 8.3% (active) | – | -35.1% (active) | 4.88% (active) | 15.1% | -16.9% (active) | 49.2% | 4.43% (active) | 0.307% (active) |
| CCOc1nc(-c2ccccc2)cc2c(O)c(C(=O)N/N=C/c3ccc(O)cc3O)[nH]c(=O)c12 | 3.35% (active) | 26.4% | 42.2% | 27.1% | 61.6% | -12.1% (active) | 10.8% | 46.2% | 14.4% | 15.9% | 23.4% | 31.5% | – | 43.2% | -35.2% (active) | 16.3% | 16% | -29.1% (active) | 21.5% | 19.3% |
| COc1ccc(S(=O)(=O)N2CCCCCC2)cc1NC(=O)c1[nH]c(C)c2c1CCCCC2=O | 30.4% | 45.5% | 35.8% | 26.8% | 42.2% | 31.5% | 27.3% | 29.6% | 34.9% | 26.8% | 58% | 21.4% | 55.6% | 36.3% | 34.7% | 52.8% | 29.9% | 34.5% | 42.8% | 25.5% |
| C=CCSSc1ncnc2c1ncn2C1OC(CO)C(O)C1O (stereo not drawn) | 39.7% | 65% | 33.6% | 19.8% | 43.3% | 28.2% | 11.3% | 79.7% | 14.6% | 25.6% | 35.2% | 40% | 48.3% | 48.1% | 34.6% | 28% | 19.9% | 39.8% | 15.4% | 17.9% |
| Cc1ccc(C2=NN3C(C2)c2cc(Br)ccc2OC32CCN(Cc3ccccc3)CC2)o1 (stereo not drawn) | 94.9% | 86.9% | 92.7% | 104% | 98% | 80% | 89.1% | 96.3% | 103% | 105% | 98.8% | 85.3% | 103% | 92.3% | 110% | 84.4% | 101% | 101% | 106% | 100% |
| O=C1c2ccccc2C(=O)c2c(N=Nc3[nH]c(=S)[nH]c3O)cccc21 | 41.7% | 28.3% | 40.1% | 25% | 7.32% (active) | 19.8% | -6.34% (active) | 24.3% | 22.6% | 19% | 16.3% | 9.57% (active) | 45.4% | 40.3% | -22.4% (active) | 32.1% | -32.3% (active) | 56.9% | -15.8% (active) | 7.45% (active) |
| CCNC(=O)Oc1ccc(/C(=C(\C)c2ccc(Cl)cc2)c2ccc(OCCN3CCCCC3)cc2)cc1 | 65.1% | 78.2% | 75.2% | 58.7% | 22.3% | 68.8% | 80% | 46.1% | 41.9% | -60.9% (active) | 72.8% | – | -8.7% (active) | 51.8% | 49.1% | 55% | 47.8% | -33.9% (active) | -46.5% (active) | 42.7% |
| COC(=O)[C@@H]1CCCN1C(=O)[C@@H]1CCCN1C(=O)[C@H](Cc1ccccc1)NC(=S)Nc1cc(C(F)(F)F)cc(C(F)(F)F)c1 | 89.2% | 80.2% | 89.7% | 89.8% | 84.8% | 58.9% | -11.4% (active) | 15.6% | 82.4% | 82.7% | 40.4% | – | 94.8% | 62.8% | 83.8% | 35% | 94% | 11.8% | 89.3% | 92.9% |
| NC(=NCCCC1(c2ccccc2)CCCC1)Nc1ccc(Cl)cc1 | 44% | 96.5% | 36.2% | 69.6% | -32.8% (active) | 9.43% (active) | 56.9% | 63.1% | 65.5% | -72.5% (active) | 37.8% | – | -48.9% (active) | 1.92% (active) | 51.7% | 58.5% | 51.3% | 26.4% | -65.5% (active) | 10% |
| O=C(CCCCC(=O)N/N=C\c1ccccc1O)N/N=C\c1ccccc1O | 58.4% | 52.9% | 27.5% | 39.1% | 12.2% | 64.4% | 46.4% | 48.9% | 19.6% | 35.4% | 45.1% | – | 32.6% | 50% | 43.4% | 40% | 19% | 26% | 20.9% | 37.9% |
| COc1ccc(-c2nnc(SCC(=O)c3ccc(Cl)cc3)o2)cc1 | 93.9% | 103% | 108% | 95.7% | 110% | 105% | 76.3% | 92% | 96.9% | 112% | 108% | – | 106% | 98.7% | 113% | 101% | 95.6% | 107% | 106% | 101% |
| Cc1cc(N2CCN(C)CC2)nc(NC2CCCC(Nc3ccnc4cc(Cl)ccc34)C2)n1 (stereo not drawn) | 35.9% | 5.72% (active) | -6.32% (active) | -31.2% (active) | -26.6% (active) | -69.9% (active) | -46.4% (active) | 3% (active) | -60.5% (active) | -76.1% (active) | 16.9% | – | -82.9% (active) | -76.4% (active) | -62.2% (active) | -2.4% (active) | -84.3% (active) | -73.6% (active) | -86.4% (active) | -71.8% (active) |
| CC(=O)c1cc2c(N)c(C(=O)Nc3ccccc3)sc2nc1C | 91.5% | 92% | 50.8% | 75.1% | 15.9% | 57.6% | 66.5% | 28.4% | 77.2% | 4.95% (active) | 75.5% | – | 89.2% | 85.1% | 85.1% | 93.1% | 72.5% | 68.4% | 43.5% | 64.2% |
| CC(C)(CCCN=C(N)Nc1ccc(Cl)cc1)c1ccc(F)cc1 | 55.6% | 95.6% | 70.9% | 69.2% | 46.1% | 28% | 62% | 79.6% | 73.4% | -54% (active) | 80.1% | – | 64.3% | 41% | 88.7% | 72.6% | 76.1% | 86.6% | 51.5% | 53.1% |
| COc1ccc(C2C(C#N)=C(N)Oc3n[nH]c(-c4cccs4)c32)cc1I (stereo not drawn) | 92.8% | 98.3% | 102% | 81.7% | 101% | 88.2% | 83.2% | 87.1% | 99.1% | 117% | 107% | – | 102% | 102% | 93.9% | 91.2% | 85.6% | 89.4% | 90% | 94.4% |

From PubChem BioAssay (NCI)
